# Active and inactive are the calls of the source. Unless noted, the rule behind the calls is not given here.
# Legend:
# [1] = A549 cell viability effects, profiling panel, calcein-AM fluorescence, 48 h, basal (AID 1162); details: higher = more signal; note: test concentration not given here
# [2] = adipocyte viability effects, profiling panel, cell-based, 3T3-L1 adipocytes, calcein-AM fluorescence, 48 h, basal (AID 1163); details: 3T3-L1 adipocytes viability, higher = more signal; note: test concentration not given here
# [3] = HepG2 cell viability effects, profiling panel, calcein-AM fluorescence, 48 h, basal (AID 1164); details: higher = more signal; note: test concentration not given here
# [4] = MM1S cell viability effects, profiling panel, calcein-AM fluorescence, 48 h, basal (AID 1165); details: higher = more signal;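 note: viability of MM1S multiple myeloma cells under basal unstimulated conditions; test concentration not given here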
# [5] = basal RPMI8226 viability, no added stimulus, profiling panel, cell-based, calcein-AM fluorescence, 48 h, PK04 Diversity Set (AID 1166); details: RPMI8226 myeloma viability, higher = more signal;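 note: cells grown under basal conditions without added stimulus; test concentration not given here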
# [6] = basal HepG2 mitochondrial membrane potential changes, profiling panel, cell-based, JC-1 fluorescence, 24 h, 100 nL compound (AID 1167); details: higher = more signal; note: test concentration not given here
# [7] = basal 3T3-L1 adipocyte mitochondrial potential changes, profiling panel, cell-based, JC-1 fluorescence, 3T3-L1 adipocytes, 24 h, 100 nL compound (AID 1168); details: JC-1 mitochondrial fluorescence, higher = more signal, called active from +8 up or from −8 down; note: test concentration not given here
# [8] = basal RPMI8226 mitochondrial membrane potential changes, profiling panel, cell-based, JC-1 fluorescence, 24 h, 100 nL compound (AID 1169); details: RPMI8226 myeloma, JC-1 mitochondrial potential fluorescence, higher = more signal; note: test concentration not given here
# [9] = basal MM1S mitochondrial membrane potential changes, profiling panel, cell-based, JC-1 fluorescence, 24 h, 100 nL compound (AID 1170); details: higher = more signal; note: test concentration not given here
# [10] = A549 lung cancer cell viability effects, profiling panel, resazurin fluorescence, 24 h, PK04 Diversity Set (AID 1171); details: higher = more signal, called active from +8 up or from −8 down; note: test concentration not given here
# [11] = HepG2 liver cancer cell viability effects, profiling panel, resazurin fluorescence, 24 h, PK04 Diversity Set (AID 1172); details: higher = more signal; note: test concentration not given here
# [12] = basal S. cerevisiae growth modulation, no modifier, primary screen, OD600, strain BY4716, 24 h, basal condition (AID 1173); details: OD600, 24 h, higher = more signal, called active from +8 up or from −8 down
# [13] = MM1S myeloma cell viability, profiling panel, resazurin fluorescence, basal, 24 h, PK04 Diversity Set (AID 1174); details: higher = more signal, called active from +8 up or from −8 down;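 note: MM1S multiple myeloma cell line; test concentration not given here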
# [14] = target: Dihydroorotate dehydrogenase (quinone), mitochondrial (Plasmodium falciparum (isolate 3D7)) (UniProt Q08210); assay: PfDHODH enzyme inhibitors, primary screen, biochemical, C-terminal His tag, absorbance 600 nm (AID 1175); details: DCIP absorbance 600 nm, higher = more signal, called active from +8 up or from −8 down;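 note: recombinant parasite enzyme with a five histidine tag at its C terminus; test concentration not given here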
# [15] = P. aeruginosa biofilm formation inhibitors, primary screen, strain PAO1, LB-PBS medium, absorbance 600 nm (AID 1176); note: test concentration not given here; details: P. aeruginosa PAO1 growth/biofilm, A600, 12 h; higher = more signal
# [16] = S. cerevisiae RM11-1a growth modifiers, primary screen, strain RM11-1a, OD600, basal, 24 h (AID 1177); details: OD600, 24 h, higher = more signal, called active from +8 up or from −8 down;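 note: cultures grown under basal conditions with no added stressor; test concentration not given here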
# [17] = E. coli acrAB mutant growth effects, primary screen, E. coli filamentation inducers, strain DRC39, OD650, 24 h (AID 1178); details: higher = more signal, called active from +8 up or from −8 down;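 note: growth measured as culture turbidity by optical density at 650 nm; test concentration not given here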
# [18] = E. coli acrAB mutant growth effects, primary screen, E. coli filamentation inducers, strain DRC39, OD650, 48 h (AID 1179);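 note: screen aims at cell division blockers that make cells filament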; details: E. coli DRC39 delta-acrAB growth, higher = more signal, called active from +8 up or from −8 down
# [19] = RPMI8226 myeloma cell viability, profiling panel, resazurin fluorescence, basal, 24 h, PK04 Diversity Set (AID 1180); details: higher = more signal;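 note: RPMI8826 multiple myeloma cell line at 5000 cells per well; test concentration not given here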
# [20] = target: E3 ubiquitin-protein ligase XIAP (Homo sapiens) (UniProt P98170); assay: XIAP binders, primary screen, biophysical, small-molecule microarray, fluorescence 635 nm (AID 1181); details: small-molecule microarray binding, higher = more signal;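 note: score merges 667 nm emission and signal to noise over triplicate slides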
# E3 ubiquitin-protein ligase XIAP (Homo sapiens), sequence (P98170 whole entry, looked up): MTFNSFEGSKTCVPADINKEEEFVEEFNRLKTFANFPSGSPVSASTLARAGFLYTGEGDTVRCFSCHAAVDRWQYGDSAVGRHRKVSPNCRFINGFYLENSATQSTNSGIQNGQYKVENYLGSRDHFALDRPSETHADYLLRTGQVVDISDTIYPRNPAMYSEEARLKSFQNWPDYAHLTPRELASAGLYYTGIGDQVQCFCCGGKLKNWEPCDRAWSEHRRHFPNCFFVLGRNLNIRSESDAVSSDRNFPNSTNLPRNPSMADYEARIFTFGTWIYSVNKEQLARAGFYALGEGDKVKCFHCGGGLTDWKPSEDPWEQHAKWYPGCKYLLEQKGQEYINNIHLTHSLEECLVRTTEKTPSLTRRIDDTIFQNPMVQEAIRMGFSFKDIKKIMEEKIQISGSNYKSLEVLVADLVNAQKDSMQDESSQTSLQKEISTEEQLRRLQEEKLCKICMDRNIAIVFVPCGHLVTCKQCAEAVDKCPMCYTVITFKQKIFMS
# Dihydroorotate dehydrogenase (quinone), mitochondrial (Plasmodium falciparum (isolate 3D7)), sequence (Q08210 whole entry, looked up): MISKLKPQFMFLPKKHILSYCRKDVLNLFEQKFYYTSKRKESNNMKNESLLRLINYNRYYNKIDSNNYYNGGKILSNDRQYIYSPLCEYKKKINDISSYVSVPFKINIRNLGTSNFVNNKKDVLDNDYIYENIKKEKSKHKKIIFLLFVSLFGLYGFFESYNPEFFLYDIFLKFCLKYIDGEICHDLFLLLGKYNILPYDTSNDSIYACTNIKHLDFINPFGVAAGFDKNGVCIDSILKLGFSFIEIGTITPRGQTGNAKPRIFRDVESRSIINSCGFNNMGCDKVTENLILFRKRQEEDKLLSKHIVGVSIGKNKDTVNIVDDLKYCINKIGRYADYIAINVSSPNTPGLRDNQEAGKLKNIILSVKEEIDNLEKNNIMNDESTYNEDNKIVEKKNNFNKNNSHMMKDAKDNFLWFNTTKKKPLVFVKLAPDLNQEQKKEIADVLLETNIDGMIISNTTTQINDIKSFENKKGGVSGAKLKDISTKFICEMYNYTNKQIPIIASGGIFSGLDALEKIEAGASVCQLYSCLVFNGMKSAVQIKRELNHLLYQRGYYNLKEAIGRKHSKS
Compound,z-score [1],z-score [2],z-score [3],z-score [4],z-score [5],z-score [6],z-score [7],z-score [8],z-score [9],z-score [10],z-score [11],z-score [12],z-score [13],composite z-score [14],z-score [15],z-score [16],z-score [17],z-score [18],z-score [19],composite z-score [20]
COC(=O)CC=C[C@@H](C)[C@@H](C=NO[C@H](C)c1cn([C@H](CO)Cc2ccccc2)nn1)NS(=O)(=O)c1ccc(C)cc1,-0.775,-0.0125,-0.647,-0.0023,-0.254,-0.416,-2.46 (inactive),0.696,0.571,-0.102 (inactive),-0.891,-1.17 (inactive),-0.81 (inactive),0.0463 (inactive),0.0282 (inactive),-0.476 (inactive),0.0146 (inactive),-0.0853 (inactive),0.108,-0.206
CCCCC#C[C@@H]1C=C[C@H](OC(C)=O)[C@@H](COC(C)=O)O1,-0.0464,-0.515,-1.14,-3.37,-3.02,-1.24,0.378 (inactive),-0.746,-2.22,0.451 (inactive),0.693,-1.44 (inactive),-3.24 (inactive),-0.216 (inactive),0.909 (inactive),-0.667 (inactive),-0.233 (inactive),-0.248 (inactive),-1.82,0.474
Cc1ccc(S(=O)(=O)N[C@H]2COC(=O)CC=C[C@H](C)[C@@H](NS(=O)(=O)c3ccc(C)cc3)COC(=O)CC=C[C@@H]2C)cc1,-0.315,0.352,-0.521,0.248,-0.11,0.477,-0.0603 (inactive),0.822,0.507,0.694 (inactive),-0.0933,1.32 (inactive),0.418 (inactive),-0.069 (inactive),-0.585 (inactive),1.34 (inactive),0.455 (inactive),0.614 (inactive),0.0846,-0.146
CON=CC[C@@H]1C=C[C@H](OC(C)=O)[C@@H](COC(C)=O)O1,0.779,-0.221,-0.0589,-1.09,-0.0741,0.308,-0.835 (inactive),-0.589,-0.0369,-0.357 (inactive),-0.144,-0.0768 (inactive),0.0181 (inactive),-1.1 (inactive),-0.0903 (inactive),0.964 (inactive),0.736 (inactive),-1.17 (inactive),-0.143,0.502
CCOC(=O)[C@H](CC(C)C)NC(=O)CCC1CC(OC(=O)NCc2ccc3c(c2)OCO3)CC2(CCCC(COC(=O)NCC3CCCCC3)O2)O1 (stereo not given in full),1.2,-0.721,-0.991,-1.2,0.599,0.498,0.368 (inactive),-0.247,-0.972,1.26 (inactive),0.471,0.105 (inactive),1.4 (inactive),-0.19 (inactive),-0.0326 (inactive),0.494 (inactive),0.536 (inactive),0.0926 (inactive),1.32,-0.0053
CON=C[C@@H](C)[C@H](OCc1ccccc1)C(C)C,-1.1,0.425,-0.0832,-0.43,-1.01,0.0714,0.634 (inactive),-0.408,0.699,0.073 (inactive),-0.304,-0.639 (inactive),0.548 (inactive),-2.72 (inactive),0.298 (inactive),-0.919 (inactive),-1.29 (inactive),-2.73 (inactive),-0.32,-0.409
COC(=O)[C@@H]1CC[C@H](C)[C@@H](c2ccc(C)cc2)N1C(=O)c1ccc(C=NO[C@H](C)c2cn([C@H](CO)Cc3ccccc3)nn2)cc1,0.354,0.747,-1.31,0.005,-2.98,-0.701,-1.55 (inactive),-0.041,0.697,-0.0166 (inactive),-1.32,0.0789 (inactive),0.534 (inactive),0.271 (inactive),-0.598 (inactive),0.59 (inactive),-1.28 (inactive),-1.03 (inactive),0.641,-0.102
COc1ccc(O[C@H]2C=C[C@@H](c3ccccc3)O[C@@H]2CON=C(C)CCN2CCc3nc(-c4ccccc4)c(-c4ccccc4)cc3C2)cc1,0.437,0.133,0.59,-1.65,-0.439,4.95,-1.39 (inactive),0.965,-0.214,0.621 (inactive),0.449,-0.606 (inactive),-0.159 (inactive),0.503 (inactive),0.135 (inactive),1.21 (inactive),-0.166 (inactive),-1.89 (inactive),0.382,-0.0536
CCOC(=O)[C@H](CC(C)C)NC(=O)CCC1CC(OC(=O)NCc2ccc3c(c2)OCO3)CC2(CCCC(COC(=O)NCCCN3CCCC3=O)O2)O1 (stereo not given in full),0.526,-0.268,-0.106,-0.181,0.514,0.553,0.875 (inactive),-0.838,-0.328,0.142 (inactive),0.217,-1.17 (inactive),0.595 (inactive),-1.42 (inactive),0.38 (inactive),0.564 (inactive),0.877 (inactive),0.0512 (inactive),1.24,-0.145
CC(C)=CCCC(C)=CCON=C1C[C@@H](O)[C@@H](O)[C@@H]2[C@@H]3C(=O)N(c4ccc(F)cc4F)C(=O)[C@@H]3CC[C@H]12,-1.39,0.719,0.0201,-3.06,0.579,-2.26,0.866 (inactive),-0.786,-1.55,0.619 (inactive),0.844,-2.97 (inactive),0.257 (inactive),-1.42 (inactive),0.671 (inactive),-0.777 (inactive),0.375 (inactive),0.438 (inactive),1.32,-0.0939
COC(=O)CC=C[C@@H](C)[C@@H]1C=C[C@H](O)[C@@H](CO)O1,-0.864,-1.02,-0.008,0.667,-0.932,0.295,-0.875 (inactive),-0.229,-0.433,-0.554 (inactive),-0.118,0.626 (inactive),-3.24 (inactive),0.35 (inactive),0.274 (inactive),0.86 (inactive),0.439 (inactive),0.483 (inactive),-1.28,0.0727
Cc1ccc(S(=O)(=O)n2c3ccccc3c3nnc(C(=O)c4ccccc4)nc32)cc1,1.8,0.294,-0.284,-0.377,0.271,-2.96,0.839 (inactive),-0.248,-0.956,-0.721 (inactive),-0.148,-0.586 (inactive),-0.508 (inactive),-1.1 (inactive),0.523 (inactive),0.151 (inactive),1.04 (inactive),0.0979 (inactive),-0.222,-0.256
C=CC[C@@H]1C=C[C@H](ON=C(C)CCC(=O)OC[C@H]2O[C@H](C#Cc3ccccc3)C=C[C@@H]2Oc2ccc(C)cc2)[C@@H](CO)O1,0.572,-0.48,-0.0329,0.551,-0.737,-0.429,-0.311 (inactive),-0.759,-1.08,0.231 (inactive),-0.0055,1.09 (inactive),0.212 (inactive),0.103 (inactive),-0.242 (inactive),1.23 (inactive),0.911 (inactive),-1.55 (inactive),-0.177,0.132
C=C(C)C(=O)OCC1CN2[C@@H](CC[C@@H](C)[C@@H]2c2ccc(Br)cc2)C(=O)O1 (stereo not given in full),-0.0348,-0.518,-0.442,0.151,0.0247,0.684,-0.614 (inactive),-0.863,0.169,0.789 (inactive),0.679,-0.638 (inactive),0.653 (inactive),-0.134 (inactive),-0.564 (inactive),-0.18 (inactive),0.0293 (inactive),-1.59 (inactive),0.759,-0.0899
COc1ccc(O[C@H]2C=C[C@@H](c3ccccc3)O[C@@H]2CON=C(C)CCC(=O)OC[C@H]2O[C@H](c3ccccc3)C=C[C@@H]2Oc2ccc(OC)cc2)cc1,-0.094,-0.603,-0.144,-1.44,-0.31,1.08,0.244 (inactive),0.534,-0.492,0.305 (inactive),0.319,0.917 (inactive),0.427 (inactive),-0.497 (inactive),-0.868 (inactive),1.26 (inactive),0.277 (inactive),0.434 (inactive),0.476,-0.195
CC(C)=CCCC(C)=CCON=C1C[C@@H](O)[C@@H](O)[C@@H]2[C@@H]3C(=O)N(c4ccc(F)cc4F)C(=O)[C@@H]3CC[C@@H]12,-1.34,0.425,-0.354,-0.586,-1.47,0.208,-1.28 (inactive),-0.163,-0.356,-0.179 (inactive),0.387,-1.38 (inactive),0.77 (inactive),0.263 (inactive),0.519 (inactive),0.225 (inactive),0.781 (inactive),0.345 (inactive),0.75,-0.336
CCOC(=O)[C@H](CC(C)C)NC(=O)CCC1CC(OC(=O)NCc2cccc3ccccc23)CC2(CCCC(COC(=O)NCCc3ccc(Cl)cc3)O2)O1 (stereo not given in full),-0.539,-0.23,-0.0607,-3.16,0.403,0.326,1.03 (inactive),-0.436,-1.86,0.384 (inactive),0.568,-1.89 (inactive),1.15 (inactive),-1.16 (inactive),0.262 (inactive),-1.2 (inactive),0.389 (inactive),-0.214 (inactive),1.3,-0.0559
CO[C@@H]1COC(=O)[C@@H](C)NC(=O)CC=C[C@@H](C)[C@H](NS(=O)(=O)c2ccc(C)cc2)COC(=O)[C@H](C)NC(=O)CC=C[C@H]1C,0.458,0.177,0.196,-0.0848,-0.036,-0.125,-0.172 (inactive),0.51,0.468,1.33 (inactive),0.63,-0.673 (inactive),0.416 (inactive),0.0059 (inactive),-0.212 (inactive),-0.489 (inactive),1.39 (inactive),0.428 (inactive),1.08,-0.202
